Assay results: PubChem BioAssay AID1159580 (chemical genetic matrix, 2015)
Among all 5,500 compounds or so, about 2,000 (36%) were called active. Not shown: some 18% with an inconclusive outcome. No stated cut-off is given here; in the data, active means normalized growth mostly below about 0.91 (no sharp cut-off); inconclusive means no clear call, values can overlap the other calls; inactive means mostly above about 0.92. The list shows a part of the results.

Assay: chemical genetic growth profiling, strain panel (AID 1159580);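 further: tested at 20 µM; growth read once vehicle control cultures reached saturation at 30 °C; 1 = growth at the plate median or of vehicle wells; lower values mean less growth of the strain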
Conditions: growth OD
[1] = S. cerevisiae deletion strains, locus YGR078C, strain PAC10, hits give low values
[2] = S. cerevisiae deletion strains, locus YMR263W, strain SAP30, hits give low values
[3] = S. cerevisiae deletion strains, locus YNL153C, strain GIM3, hits give low values
[4] = S. cerevisiae deletion strains, locus YNL322C, strain KRE1, hits give low values
[5] = S. cerevisiae deletion strains, locus YPL055C, strain LGE1, hits give low values
[6] = S. cerevisiae deletion strains, locus YPL241C, strain CIN2, hits give low values

Measured: normalized growth

CC1=C(C(=O)O)N2C(=O)[C@@H](NC(=O)C(N)C3=CCC=CC3)[C@H]2SC1 (stereo partly drawn)
inactive: S. cerevisiae deletion strains, locus YAL040C, strain CLN3, hits give low values 1.02 | S. cerevisiae deletion strains, locus YDR363W, strain ESC2, hits give low values 1.03 | S. cerevisiae deletion strains, locus YER002W, strain NOP16, hits give low values 1.02 | [1] 1.01 | [2] 1.03 | [3] 1.01 | S. cerevisiae deletion strains, locus YNL175C, strain NOP13, hits give low values 1.02 | S. cerevisiae deletion strains, locus YNL197C, strain WHI3, hits give low values 1.03 | S. cerevisiae deletion strains, locus YNL224C, strain SQS1, hits give low values 1.01 | [4] 1.03 | S. cerevisiae deletion strains, locus YOR083W, strain WHI5 (second series), hits give low values 1.04 | [5] 1.02 | [6] 1.01

CN=C1CN(O)C(c2ccccc2)=c2cc(Cl)ccc2=N1
inactive: S. cerevisiae deletion strains, locus YAL013W, strain DEP1, hits give low values 0.989 | S. cerevisiae deletion strains, locus YBR021W, strain FUR4, hits give low values 1.06 | S. cerevisiae deletion strains, locus YBR229C, strain ROT2, hits give low values 0.969 | S. cerevisiae deletion strains, locus YCL029C, strain bik1, hits give low values 0.981 | S. cerevisiae deletion strains, locus YDL035C, strain GPR1, hits give low values 1.01 | S. cerevisiae deletion strains, locus YDL074C, strain BRE1, hits give low values 0.965 | S. cerevisiae deletion strains, locus YDL101C, strain DUN1, hits give low values 0.974 | S. cerevisiae deletion strains, locus YDL134C, strain PPH21, hits give low values 0.983 | S. cerevisiae deletion strains, locus YDL185W, strain tfp1, hits give low values 0.946 | S. cerevisiae deletion strains, locus YDL192W, strain arf1, hits give low values 0.983 | S. cerevisiae deletion strains, locus YDR101C, strain arx1, hits give low values 1.01 | S. cerevisiae deletion strains, locus YDR150W, strain NUM1, hits give low values 0.971 | S. cerevisiae deletion strains, locus YDR162C, strain NBP2, hits give low values 0.94 | S. cerevisiae deletion strains, locus YDR318W, strain mcm21, hits give low values 1.01 | S. cerevisiae deletion strains, locus YDR388W, hits give low values 0.983 | S. cerevisiae deletion strains, locus YDR502C, strain sam2, hits give low values 0.971 | S. cerevisiae deletion strains, locus YEL061C, strain CIN8, hits give low values 0.985 | S. cerevisiae deletion strains, locus YER110C, hits give low values 0.985 | S. cerevisiae deletion strains, locus YER155C, strain BEM2, hits give low values 0.997 | S. cerevisiae deletion strains, locus YER167W, strain BCK2, hits give low values 1 | S. cerevisiae deletion strains, locus YGL078C, strain dbp3, hits give low values 0.975 | S. cerevisiae deletion strains, locus YGL086W, strain mad1, hits give low values 1 | S. cerevisiae deletion strains, locus YGL248W, strain PDE1, hits give low values 0.978 | [1] 0.978 | S. cerevisiae deletion strains, locus YGR135W, strain pre9, hits give low values 0.955 | S. cerevisiae deletion strains, locus YGR229C, strain SMI1, hits give low values 0.993 | S. cerevisiae deletion strains, locus YGR252W, strain gcn5, hits give low values 1.06 | S. cerevisiae deletion strains, locus YHR030C, strain SLT2, hits give low values 1 | S. cerevisiae deletion strains, locus YHR079C, strain IRE1 (second series), hits give low values 0.991 | S. cerevisiae deletion strains, locus YHR094C, strain hxt1, hits give low values 0.987 | S. cerevisiae deletion strains, locus YHR129C, strain ARP1, hits give low values 0.992 | S. cerevisiae deletion strains, locus YHR200W, strain rpn10, hits give low values 0.983 | S. cerevisiae deletion strains, locus YIL066C, strain RNR3, hits give low values 0.97 | S. cerevisiae deletion strains, locus YIL073C, strain SPO22, hits give low values 1.02 | S. cerevisiae deletion strains, locus YIL125W, strain kgd1, hits give low values 0.978 | S. cerevisiae deletion strains, locus YIR030C, strain dcg1, hits give low values 0.985 | S. cerevisiae deletion strains, locus YJL095W, strain BCK1, hits give low values 0.981 | S. cerevisiae deletion strains, locus YJL134W, strain LCB3, hits give low values 0.997 | S. cerevisiae deletion strains, locus YJL168C, strain set2, hits give low values 0.984 | S. cerevisiae deletion strains, locus YJL187C, strain SWE1 (second series), hits give low values 0.959 | S. cerevisiae deletion strains, locus YJR043C, strain POL32, hits give low values 1.03 | S. cerevisiae deletion strains, locus YJR075W, strain HOC1, hits give low values 0.988 | S. cerevisiae deletion strains, locus YKL009W, strain mrt4, hits give low values 0.982 | S. cerevisiae deletion strains, locus YKL068W, hits give low values 0.988 | S. cerevisiae deletion strains, locus YKL085W, strain MDH1 (second series), hits give low values 0.978 | S. cerevisiae deletion strains, locus YKL085W, strain MDH1, hits give low values 0.978 | S. cerevisiae deletion strains, locus YKL190W, strain CNB1, hits give low values 0.979 | S. cerevisiae deletion strains, locus YKR001C, strain vps1, hits give low values 0.998 | S. cerevisiae deletion strains, locus YLR039C, strain RIC1, hits give low values 0.973 | S. cerevisiae deletion strains, locus YLR058C, strain SHM2, hits give low values 0.983 | S. cerevisiae deletion strains, locus YLR102C, strain apc9, hits give low values 0.976 | S. cerevisiae deletion strains, locus YLR262C, strain YPT6, hits give low values 0.969 | S. cerevisiae deletion strains, locus YLR268W, strain sec22, hits give low values 0.991 | S. cerevisiae deletion strains, locus YLR330W, strain CHS5, hits give low values 0.998 | S. cerevisiae deletion strains, locus YLR342W, strain FKS1 (second series), hits give low values 1.06 | S. cerevisiae deletion strains, locus YLR371W, strain rom2, hits give low values 0.969 | S. cerevisiae deletion strains, locus YLR418C, strain cdc73, hits give low values 0.951 | S. cerevisiae deletion strains, locus YML016C, strain PPZ1, hits give low values 0.988 | S. cerevisiae deletion strains, locus YML032C, strain rad52, hits give low values 0.989 | S. cerevisiae deletion strains, locus YML124C, strain tub3, hits give low values 0.984 | S. cerevisiae deletion strains, locus YMR078C, strain ctf18, hits give low values 0.98 | [2] 0.957 | S. cerevisiae deletion strains, locus YMR307W, strain GAS1, hits give low values 1.06 | S. cerevisiae deletion strains, locus YNL067W, strain RPL9B, hits give low values 0.974 | S. cerevisiae deletion strains, locus YNL128W, strain TEP1, hits give low values 0.966 | [3] 0.962 | S. cerevisiae deletion strains, locus YNL233W, strain BNI4, hits give low values 0.98 | S. cerevisiae deletion strains, locus YNL250W, strain rad50, hits give low values 0.981 | S. cerevisiae deletion strains, locus YNL271C, strain bni1, hits give low values 0.985 | S. cerevisiae deletion strains, locus YNL298W, strain CLA4, hits give low values 0.977 | S. cerevisiae deletion strains, locus YNL307C, strain MCK1, hits give low values 0.999 | [4] 0.987 | S. cerevisiae deletion strains, locus YNR052C, strain pop2, hits give low values 0.985 | S. cerevisiae deletion strains, locus YOL006C, strain TOP1, hits give low values 0.949 | S. cerevisiae deletion strains, locus YOL012C, strain htz1 0.854 | S. cerevisiae deletion strains, locus YOL147C, strain pex11, hits give low values 0.995 | S. cerevisiae deletion strains, locus YOR061W, strain CKA2, hits give low values 0.969 | S. cerevisiae deletion strains, locus YOR069W, strain VPS5, hits give low values 1 | S. cerevisiae deletion strains, locus YOR136W, strain idh2, hits give low values 0.988 | S. cerevisiae deletion strains, locus YOR144C, strain elg1, hits give low values 0.984 | S. cerevisiae deletion strains, locus YOR184W, strain ser1, hits give low values 1.01 | S. cerevisiae deletion strains, locus YOR316C, strain cot1, hits give low values 0.975 | [5] 0.934 | [6] 0.99 | S. cerevisiae deletion strains, locus YPR119W, strain clb2, hits give low values 0.989 | S. cerevisiae deletion strains, locus YPR141C, strain kar3, hits give low values 0.962 | S. cerevisiae deletion strains, locus YPR163C, strain tif3, hits give low values 0.988 | S. cerevisiae deletion strains, locus YPR167C, strain met16, hits give low values 0.983 | S. cerevisiae deletion strains, strain wtn01, hits give low values 0.984 | S. cerevisiae strains, strain wild type, hits give low values 0.994
